These results are taken from PubChem BioAssay (NCATS).

Records with an inconclusive call do not appear. Active and inactive are the calls of the source. Calls follow the shape of the dose curve; as a rule, active = well fitted inhibition curve with a large enough effect; inconclusive = small, poorly fitted or top-dose-only effect; inactive = no such curve, though single readings can be large or run the other way.
Potency is read from the fitted curve at half-maximal effect.

The nature of one test: BET inhibitor-based combinations targeting novel dependencies in MECOM-rearranged (r) AML: MV-4-11 cell line (AID 2202233). Also: nearly all actives have a fitted effect of over 45% in size. The note with it: MV-4-11 AML viability, CellTiter-Glo luminescence, 48 h; series mostly up to 46 µM. The method in brief: (§1)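 Normalized to DMSO and empty-well controls, the luminescence data from CellTiter-Glo after 48 hr drug exposure were fitted across 11 concentrations. Reported metrics are area under the dose-response curve and its Z-transformed form.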
For `Nc1nc(F)nc2c1ncn2[C@@H]1O[C@H](COP(=O)(O)O)[C@@H](O)[C@@H]1O`, the Potency is 11.8 µM (active).
For the compound `COc1cc2ncn(-c3cc(OCc4ccccc4C(F)(F)F)c(C(N)=O)s3)c2cc1OC`, the Potency is 2.09 µM (active).
In the case of `CC(C)C(=O)OCC(=O)[C@@]12O[C@H](C3CCCCC3)O[C@@H]1C[C@H]1[C@@H]3CCC4=CC(=O)C=C[C@]4(C)[C@H]3[C@@H](O)C[C@@]12C`, the Potency is 23.5 µM (active).
Still for that read-out and setting: the result for `CC#CC(=O)N1CC[C@@H](n2c(=O)n(-c3ccc(Oc4ccccc4)cc3)c3c(N)ncnc32)C1` reads 10.5 µM (active).
Consider `O=C(O)CNC(=O)c1ncc(-c2cccc(Cl)c2)cc1O`, for which the Potency entry was “inactive”.
`COc1nnc2ccc(N3CCC(c4ccc(OCCN5CCN(C)C(=O)[C@H]5C)cc4)CC3)nn12`: the Potency is 0.059 µM (active).
As to `CCC(C)CNCC(=O)N1CCc2sccc2C1c1cccc(C)n1` (stereo not given), the Potency result was “inactive”.
`C=C1C[C@@H]2CC[C@@]34C[C@H]5O[C@H]6[C@@H](O3)[C@H]3O[C@H](CC[C@@H]3O[C@H]6[C@H]5O4)CC(=O)C[C@@H]3[C@@H](OC)[C@@H](C[C@H](O)CN)O[C@H]3C[C@H]3O[C@@H](CC[C@@H]1O2)C[C@@H](C)C3=C`: the Potency is 0.0017 µM (active).
On to `CCCC[C@@H](C=O)NC(=O)[C@H](CC(C)C)NC(=O)OCc1ccccc1`, for which the Potency was 18.6 µM (active).
The same measure, in the same setting: in the case of `Cc1c(C(=O)Nc2ccc(Oc3ccnc4[nH]cc(-c5ccccc5)c34)c(F)c2)c(=O)n(-c2ccc(F)cc2)n1C` it was 0.0742 µM (active); in that of `COc1cc(F)ccc1-c1ncnc(Nc2cccc(CS(C)(=N)=O)c2)n1` (stereo not given), 0.742 µM (active); in that of `C[C@H](NC(=O)c1c(N)nn2cccnc12)c1cc2cccc(C#Cc3cnn(C)c3)c2c(=O)n1-c1ccccc1`, 8.11 µM (active).
As to `NC1CCCN(c2c(/C=C3\SC(=O)NC3=O)cccc2-c2ccccc2)C1` (stereo not given), the Potency was 1.18 µM (active).
`C[C@H]1CNCCCN1S(=O)(=O)c1cccc2cncc(F)c12`: the Potency result was “inactive”.
Take `CCCCCCCCCCCC(CC1OC(=O)C1CCCCCC)OC(=O)C(CC(C)C)NC=O` (stereo not given): the Potency is 0.742 µM (active).
On to `NC[C@H]1O[C@H](O[C@H]2[C@H](O)[C@@H](O[C@H]3O[C@H](CO)[C@@H](O)[C@H](N)[C@H]3O)[C@H](N)C[C@@H]2N)[C@H](N)C[C@@H]1O`, for which the Potency result is “inactive”.
The same measure, in the same setting: in the case of `COC1CC(C(=O)c2ccc3c(N)ncc(-c4ccc(-c5cnn(C)c5)cc4)c3n2)C1` (stereo not given) it was 2.95 µM (active).
Still for that read-out and setting: in the case of `COc1ccc(C(=O)N2CCN(c3ccc4c(c3)CCC(=O)N4)CC2)cc1OC` it was “inactive”.
Regarding `Cc1c(-c2cnccn2)ssc1=S`, the Potency is 3.72 µM (active).
On the same count and under the same terms, in the case of `Cc1ccc(NC(=O)NCc2ccc3c(c2)CN(C2CCC(=O)NC2=O)C3=O)cc1Cl` (stereo not given) it was 0.0026 µM (active); in that of `COc1ccc(S(=O)(=O)N(C(C)=O)c2ccccc2/C=C/c2cc[n+]([O-])cc2)cc1`, 1.18 µM (active).
Still for that read-out and setting: the result for `COc1ccc(S(=O)(=O)N2CCc3cccc(-c4ccncc4)c32)cc1` reads 1.18 µM (active); that for `CCO[C@@H]1OC(=O)C[C@@H]1NC(=O)[C@@H]1CCCN2C(=O)CC[C@H](NC(=O)c3nccc4ccccc34)C(=O)N12`, “inactive”.
On the same count and under the same terms, in the case of `COc1cc2nccc(Oc3ccc(NC(=O)c4cn(C(C)C)c(=O)n(-c5ccc(F)cc5)c4=O)cc3F)c2cc1OC` it was 0.468 µM (active); in that of `CC(C)C[C@H](NC(=O)[C@H](Cc1ccccc1)NC(=O)OCc1ccccc1)C(=O)C=O`, “inactive”.

The next test is described as follows: BET inhibitor-based combinations targeting novel dependencies in MECOM-rearranged (r) AML: HNT-34 cell line (AID 2202234). Also: nearly all actives have a fitted effect of over 35% in size. The note with it: HNT-34 AML viability, CellTiter-Glo luminescence, 48 h; series mostly up to 46 µM. Put shortly: as §1
As for `O=C(CCCCCCC(=O)N/N=C/c1ccc(N(c2ccccc2)c2ccccc2)cc1)NO`, the Potency was 4.68 µM (active).
For `COc1cc(-c2cn(C)c(=O)c3cnccc23)cc(OC)c1CN(C)C`, the Potency entry was “inactive”.
The same measure, in the same setting: in the case of `COc1cc2c3c(n(CCCn4ccnc4)c(=O)c2cc1OC)-c1cc2c(cc1C3=O)OCO2` it was 0.0263 µM (active).
Still for that read-out and setting: in the case of `CC(=O)Nc1cc(Oc2ccc3c(nc(Nc4ccc(F)cc4F)n3C)c2C)ccn1` it was 0.118 µM (active); in that of `Cc1ccc(NS(=O)(=O)c2ccc3c(c2)C2C=CCC2C(c2ccc(C(=O)O)cc2)N3)cc1C` (stereo not given), “inactive”; in that of `CC(=O)O/N=C1\C(=O)N(Cc2cc(Cl)ccc2Cl)c2ccc(Cl)cc21`, 2.95 µM (active).
Consider `C[C@H](CCC(=O)O)[C@H]1CC[C@H]2[C@@H]3[C@@H](O)C[C@@H]4C[C@H](O)CC[C@]4(C)[C@H]3CC[C@]12C`, for which the Potency result is “inactive”.
Still for that read-out and setting: the result for `COc1ccc2c(c1)CC[C@@H]1[C@@H]2CC[C@]2(C)[C@@H](NCCCCCCN3C(=O)C=CC3=O)CC[C@@H]12` reads “inactive”.
Take `COc1cc2c3c(n(CCCN4CCOCC4)c(=O)c2cc1OC)-c1cc2c(cc1C3=O)OCO2`: the Potency was 0.0934 µM (active).
For the compound `O=C(Nc1cnn2ccc(N3CCC[C@@H]3c3cc(F)ccc3F)nc12)N1CC[C@H](O)C1`, the Potency entry is “inactive”.
Turning to `COc1cc2c3c(n(CCCNCCO)c(=O)c2cc1OC)-c1cc2c(cc1C3=O)OCO2`, the Potency is 0.059 µM (active).
Still for that read-out and setting: in the case of `CC(=O)NCCCS(=O)(=O)O` it was “inactive”.
With `CC(C)n1ncnc1-c1cn2c(n1)-c1ccc(O[C@@H](C)C(N)=O)cc1OCC2`, the Potency was 18.6 µM (active).
In the case of `Cc1cc(C)c2c(c1)[C@@H](N(Cc1cc(C(F)(F)F)cc(C(F)(F)F)c1)c1nnn(C)n1)CCCN2CC1CCC(C(=O)O)CC1` (stereo not given in full), the Potency is 18.6 µM (active).
As to `CCCCC[C@H](O)/C=C/[C@H]1[C@H](O)CC(=O)[C@@H]1CCCCCCC(=O)O`, the Potency is 16.6 µM (active).
